The values below come from PubChem BioAssay AID504327 (National Center for Advancing Translational Sciences (NCATS), 2011).

Where “and” joins values, the source holds several entries; their conditions need not be identical. Identical values can stand only once. Out of some 390,000 compounds screened, about 820 (0.21%) were called active. Inconclusive results (about 3%) are left out. This is one part of a sample in which actives are shown more often than they occur. Calls follow the shape of the dose curve; as a rule, active = well fitted inhibition curve with a large enough effect; inconclusive = small, poorly fitted or top-dose-only effect, or another doubt; inactive = no such curve, though single readings can be large or run the other way. More than one record can exist for a structure, and the calls need not agree.
% is scaled to controls: 0 for no effect and ±100 for the full control effect; potency is read from the fitted curve at half-maximal effect.

Histone acetyltransferase KAT2A (Homo sapiens), sequence (Q92830 whole entry, looked up): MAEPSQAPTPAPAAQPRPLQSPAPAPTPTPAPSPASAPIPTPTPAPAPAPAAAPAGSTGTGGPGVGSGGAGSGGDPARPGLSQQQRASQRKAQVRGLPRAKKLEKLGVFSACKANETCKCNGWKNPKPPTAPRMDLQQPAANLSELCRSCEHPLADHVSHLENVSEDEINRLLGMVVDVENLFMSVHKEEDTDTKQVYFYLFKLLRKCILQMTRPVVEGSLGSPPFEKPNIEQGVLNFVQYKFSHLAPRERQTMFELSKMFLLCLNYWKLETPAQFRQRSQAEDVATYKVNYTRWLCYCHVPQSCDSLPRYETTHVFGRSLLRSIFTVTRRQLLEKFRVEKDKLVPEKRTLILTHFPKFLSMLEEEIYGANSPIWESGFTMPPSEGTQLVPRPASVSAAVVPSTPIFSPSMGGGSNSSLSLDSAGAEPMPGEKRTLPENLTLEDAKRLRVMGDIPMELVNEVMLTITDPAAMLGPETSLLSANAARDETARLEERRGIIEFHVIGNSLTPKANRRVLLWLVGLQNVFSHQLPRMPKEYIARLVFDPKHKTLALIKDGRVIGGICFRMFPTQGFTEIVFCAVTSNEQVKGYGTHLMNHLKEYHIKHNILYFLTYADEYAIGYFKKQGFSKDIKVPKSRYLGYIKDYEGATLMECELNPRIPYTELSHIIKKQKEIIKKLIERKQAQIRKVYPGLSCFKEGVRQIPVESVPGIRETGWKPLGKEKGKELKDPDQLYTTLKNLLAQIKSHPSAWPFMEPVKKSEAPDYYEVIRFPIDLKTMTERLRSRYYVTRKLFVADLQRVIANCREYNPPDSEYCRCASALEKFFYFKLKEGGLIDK

The experiment deals with Histone acetyltransferase KAT2A (Homo sapiens) (UniProt Q92830). As to the kind of experiment: qHTS Assay for Inhibitors of GCN5L2. The conditions noted are these: GCN5L2 HAT assay, ThioGlo1 CoA-SH fluorescence; series mostly up to 58.9 µM; activity change, negative = inhibition: at the top concentration. The source says:
Histone acetyltransferase (HAT) enzymes transfer a […] group from acetyl-coenzyme A to the epsilon-amino group of conserved lysine residues of N-terminal histone tails. Acetylation results in charge neutralization of this positively charged amino acid, decreasing interactions with the […] backbone and making the DNA more accessible for transcription. HATs have been recognized as an emerging drug target for treatment of cancer, diabetes, asthma, chronic obstructive pulmonary disease, cardiac disease, and viral infection. Protein identified with HAT activity include the […] like 2 (GCN5L2, a.ka. Histone acetyltransferase KAT2A) which acetylates histone H3 at Lys9, 14, 18, 13, and to lesser extent histones H4 and H2B. This activates transcription of the gene by modulating chromatin structure and installing the acetyllysine recognition mark for bromodomain-containing coactivator proteins.
A quantitative high throughput screen was developed to identify small molecule inhibitors. The assay is based on the principle that it measures formation of reduced CoA with the pro-fluorescent maleimide derivative ThioGlo1 that becomes fluorescent upon reaction with the free thiol of CoA.
A large number of artifacts are expected in this primary screen, compounded by the assay format (fluorescent artifacts) and by the high top concentration tested for each substance. This BioAssay data deposition should be used with caution, and counterscreen and secondary assay validation is essential since very few actives from the primary screen are expected to be true inhibitors of GCN5L2.
[2] Yasgar, et al. Compound Management for Quantitative High-Throughput Screening. JALA. 2008 Apr;13(2):79-89.
[3] Inglese, et al. Quantitative high-throughput screening: a titration-based approach that efficiently identifies biological activities in large chemical libraries. Proc Natl Acad Sci. 1;103(31):11473-8. 2006. PMID: 16864780
NIH Molecular Libraries Probe Production Network [MLPCN]
NIH Chemical Genomics Center [NCGC]
Structural Genomics Consortium (SGC)
To each well of a 1,536w plate, 3ul of GCN5L2 (final concentration 20nM, in 50mM HEPES, 0.1mM EDTA (pH 7.5), 0.01% Tween-20 buffer) are added using a Kalypsys dispenser. Only buffer is added to some wells as a control. A Kalypsys pin-tool transferred 23nl of library compound solution in DMSO to each well, as well as the control inhibit garcinol. . Following a 15 min incubation of enzyme with compounds at room temperature, 1ul mixture of ThioGlo1 (50uM final), H3(1-25) peptide (75uM final), and Acetyl-CoA (70uM final) is added. Plates are read immediately on the ViewLux (PerkinElmer) (Ex340nm/Em540nm) for a 0 min read, incubated for 20 min at room temperature, and read again on the ViewLux with the same settings. The initial read was carried out to identify compounds that are potentially fluorescent.
For the molecule `O=P(O)(O)OC[C@H](O)CO`, the “activity change, negative = inhibition” value is -2.51% (inactive).

Consider `CCCCOc1ccc(Cn2c(=O)oc3ccc(C)cc32)cc1OC`, for which the “activity change, negative = inhibition” value is -18.2% (inactive).

Turning to `C=C1C(=CC=C2CCC[C@@]3(C)[C@@H]2CC[C@H]3[C@H](C)CCCC(C)C)C[C@@H](O)C[C@@H]1O`, the “activity change, negative = inhibition” value was -15.3% (inactive).

As to `CC(C)Cn1c(=O)c2ccccc2n2c(-c3cccc(Cl)c3)nnc12`, the “activity change, negative = inhibition” value was -8.17% (inactive).

Regarding `Cc1cc(N(C)C)nc(Cl)n1`, the “activity change, negative = inhibition” value was -23.2% (inactive).

Regarding `COc1ccccc1CCn1c(=O)c(-c2cn(C)c3ccccc23)nc2cncnc21`, the “activity change, negative = inhibition” value was -1.86% (inactive).

`CC(C)(O/N=C(\C(=O)N[C@@H]1C(=O)N2C(C(=O)[O-])=C(C[n+]3ccccc3)CS[C@@H]12)c1csc(N)n1)C(=O)O`: the “activity change, negative = inhibition” value is -8.44% [at 21.4 µM] (inactive).

With `NCCC(=O)c1ccccc1N`, the “activity change, negative = inhibition” value was -13.8% (inactive).

With `CC(O)COc1ccccc1` (stereo not drawn), the “activity change, negative = inhibition” value is -19.1% (inactive).

As for `COc1ccc2[nH]cc(CCNc3nc(-c4cccc(NS(C)(=O)=O)c4)nc4ccccc34)c2c1`, the Potency result was “inactive”.

Consider `O=C(Nc1cccc(F)c1)N1CC2(CCN(C(=O)c3cnccn3)CC2)C1`, for which the “activity change, negative = inhibition” value is -0.477% (inactive).

In the case of `O=C(Nc1ccc(O)cc1)c1ccccc1O`, the “activity change, negative = inhibition” value was -15.8% (inactive).

In the case of `O=C(c1ccc(S(=O)(=O)N2CCCC2)cc1)N1CCN(c2ccccc2F)CC1`, the Potency result is “inactive”.

For `Cc1nc2cnc(N3CCN(C)CC3)nc2n(C[C@H]2CCCO2)c1=O`, the “activity change, negative = inhibition” value was -20.2% (inactive).

Regarding `CC1(C)OC2CC3C4CCC5=CC(=O)CCC5(C)C4(F)C(O)CC3(C)[C@]2(C(=O)CCl)O1` (stereo partly drawn), the “activity change, negative = inhibition” value was 4.95% (inactive).

Turning to `CC(C)[C@@H]1NC(=O)[C@H](Cc2ccccc2)NC(=O)[C@@H](CC(=O)O)NC(=O)CNC(=O)[C@H](CCCNC(=N)N)NC1=O`, the “activity change, negative = inhibition” value is 10.5% (inactive).

In the case of `O=C(O)CCC(=O)O`, the Potency entry is “inactive”.

As for `O=C(NCc1ccccn1)c1ccc2nc(-c3ccco3)c(-c3ccco3)nc2c1`, the Potency is 11.2 µM (active).

In the case of `CCCCCCn1nnc2sc(-c3ccccc3)cc2c1=O`, the “activity change, negative = inhibition” value is 6.09% (inactive).

For `C[C@@H](O)[C@@H]1NC(=O)[C@H](CCCCN)NC(=O)[C@H](Cc2c[nH]c3ccccc23)NC(=O)[C@H](Cc2ccccc2)NC(=O)[C@H](Cc2ccccc2)NC(=O)[C@H](CC(N)=O)NC(=O)[C@H](CCCCN)NC(=O)[C@@H](NC(=O)[C@@H]2CCCN2)CSSC[C@@H](C(=O)N[C@@H](CCCCN)C(=O)O)NC(=O)[C@H](CO)NC(=O)[C@H](CO)NC(=O)[C@H](Cc2ccccc2)NC1=O`, the “activity change, negative = inhibition” value is -18.2% (inactive).

For `COC(=O)CC1C(C)(C)C(OC(C)=O)C2CC3=C4CC(=O)OC(c5ccoc5)[C@]4(C)CCC3[C@@]1(C)C2=O` (stereo partly drawn), the “activity change, negative = inhibition” value was 3.09% (inactive).

In the case of `CCNc1ncc2ncc(=O)n(Cc3cccc(OC)c3)c2n1`, the “activity change, negative = inhibition” value is -13.7% (inactive).

Consider `COc1ccccc1-c1cc(NCc2cccs2)ncn1`, for which the “activity change, negative = inhibition” value was -5.87% (inactive).

As for `C[C@@H]1O[C@@H](OC[C@H]2O[C@@H](Oc3cc(O)c4c(c3)O[C@H](c3ccc(O)c(O)c3)CC4=O)[C@H](O)[C@@H](O)[C@@H]2O)[C@H](O)[C@H](O)[C@H]1O`, the “activity change, negative = inhibition” value is -18.7% (inactive).

For `O=c1[nH]c2ccccc2n2c(-c3ccccc3)nnc12`, the Potency is 22.4 µM (active).

On to `O=C1OC(C(O)CO)C(O)=C1O` (stereo not drawn), for which the “activity change, negative = inhibition” value was -3.15% (inactive).

`CC(C)[C@H]1CC[C@@H](C)C[C@H]1O`: the activity change, negative = inhibition is 5.9% [at 0.501 µM] (inactive).

Turning to `CCc1nc(-c2cc(S(=O)(=O)N3CCN(c4ccc(OC)cc4)CC3)ccc2OC)no1`, the Potency was 25.1 µM (active).

For the molecule `C=C(C)C1CC=C(C)C(O)C1` (stereo not drawn), the “activity change, negative = inhibition” value was 6.72% (inactive).

As for `CC(C)c1cnc(NC(=O)Cc2ccccc2)s1`, the “activity change, negative = inhibition” value was -7.71% (inactive).

As for `COc1ccc(-c2cn3cccnc3n2)cc1`, the Potency was 31.6 µM (active).

As for `Brc1ccc(C2=NCCC(c3ccccc3)O2)cc1` (stereo not drawn), the “activity change, negative = inhibition” value is 16.1% [at 88.6 µM] (inactive).

For the molecule `O=S(O)S(=O)(=O)O`, the “activity change, negative = inhibition” value was 0.862% (inactive).

For the molecule `O=c1[nH]c(=S)[nH]c2[nH]c(=S)[nH]c12`, the Potency is 4.47 µM (active) and 3.55 µM (active).

On to `Cc1ccc(S(=O)(=O)N2CCCCC2)cc1NC(=O)c1cccnc1`, for which the “activity change, negative = inhibition” value is -1.42% (inactive).

In the case of `NNc1nnc(NN)c2ccccc12`, the “activity change, negative = inhibition” value was -1.8% (inactive).

In the case of `O=c1cnc2cnc(Nc3ccccc3)nc2n1Cc1ccc(F)cc1`, the “activity change, negative = inhibition” value is -12.2% (inactive).

On to `CC1CC[C@@]23CCC4(C)[C@@]5(C)CCC6C(C)(C)C(O)CC[C@@]6(C)C5C=C[C@@]4(OC2=O)C3C1C` (stereo partly drawn), for which the “activity change, negative = inhibition” value is -10.8% (inactive).

For the molecule `O=C(c1ccncc1)N1CCC2(CCCN(C(c3ccccc3)c3ccccc3)C2)CC1`, the “activity change, negative = inhibition” value was -12.2% (inactive).

For `C[C@H]1CCC[C@@]2(C)CCCC[C@]12O`, the “activity change, negative = inhibition” value was -21.9% (inactive).

Turning to `Cc1ccccc1CSCCNC(=O)c1ccc(Cl)c(S(=O)(=O)N2CCOCC2)c1`, the “activity change, negative = inhibition” value is 2.44% (inactive).

With `O=C1OCCN1C(=O)[C@H]1[C@H](c2ccc(Cl)cc2)C(c2cccc(Cl)c2)=NN1c1ccc(Br)cc1`, the Potency entry is “inactive and 12.6 µM (active)”.

Turning to `O=C(c1cnccn1)N1CCC[C@@]2(CCN(Cc3ccncc3)C2)C1`, the “activity change, negative = inhibition” value is 7.32% (inactive).
